Test results reported in PubChem BioAssay AID756 (University of Pittsburgh Molecular Library Screening Center, 2007).
The other results are listed elsewhere or left out.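 The calls were made as follows: active = both duplicate runs show 50% or greater inhibition; inconclusive = only one duplicate run shows over 50% inhibition; inactive = both runs show under 50% inhibition.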

Assay: false signal in post-reaction Plk1 detection – biochemical, TR-FRET, compound added post-reaction, artefact control for Plk1 kinase inhibitor project (AID 756);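 also: 0% = DMSO max control and 100% = H-89 min control inhibited reaction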
Details: Plk1 TR-FRET assay interference, at 10 µM, hits give high values

Inhibition (interference), inactive:
C[N+]1(CCNC(=O)/C=N/O)CCCCC1 -46.6%, Cc1ccnc(N2C(=O)c3ccccc3C2Nc2ccc3c(c2)OCCO3)c1 (stereo unspecified) -50.1%, CC1CN(c2cc(=O)n(Cc3ccc(F)cc3)c(=O)[nH]2)CC(C)O1 (stereo unspecified) -49.5%, O=C(Nc1cccc(F)c1)c1ccc(S(=O)(=O)N2CCCC2)cc1 -44.8%, CC1CSc2nnc(CCc3ccccc3)n21 (stereo unspecified) -58.9%, COc1ccc(-c2nc(CS(=O)CC(=O)NCc3cccnc3)c(C)o2)cc1OC (stereo unspecified) -52.6%
